Data from PubChem BioAssay AID1159580 (chemical genetic matrix, 2015).
Where “and” joins values, the source holds several entries; their conditions need not be identical. Equal values may be shown once. In all, about 5,500 compounds went through this assay and about 2,000 (36%) were called active. Another 18% or so got no clear call; they are omitted. The list shows a part of the results. A number with no mark means an inactive call. Rule as the data show it: active = normalized growth mostly below about 0.91 (no sharp cut-off); inconclusive = no clear call, values can overlap the other calls; inactive = mostly above about 0.92.

Test: chemical genetic growth profiling, strain panel (AID 1159580);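 also: tested at 20 µM; growth read once vehicle control cultures reached saturation at 30 °C; 1 = growth at the plate median or of vehicle wells; lower values mean less growth of the strain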
Conditions: S. cerevisiae deletion strains, growth OD

CCCCCCCCCCCC[C@H](C(=O)O)[C@@H](C)C(=O)O
normalized growth (locus YAL013W, strain DEP1, active compounds read low): 0.992 | normalized growth (locus YAL021C, strain ccr4, active compounds read low): 1.02 | normalized growth (locus YAL026C, strain drs2, active compounds read low): 0.952 | normalized growth (locus YAL030W, strain snc1, active compounds read low): 0.984 | normalized growth (locus YBL061C, strain skt5, active compounds read low): 0.982 | normalized growth (locus YBR009C, strain hhf1, active compounds read low): 0.994 | normalized growth (locus YBR021W, strain FUR4, active compounds read low): 0.995 | normalized growth (locus YBR023C, strain chs3, active compounds read low): 0.982 | normalized growth (locus YBR171W, strain sec66, active compounds read low): 0.936 | normalized growth (locus YBR229C, strain ROT2, active compounds read low): 0.993 | normalized growth (locus YBR231C, strain swc5, active compounds read low): 0.986 | normalized growth (locus YBR279W, strain paf1, active compounds read low): 0.976 | normalized growth (locus YCL011C, strain gbp2, active compounds read low): 0.995 | normalized growth (locus YCL016C, strain dcc1, active compounds read low): 0.996 | normalized growth (locus YCL029C, strain bik1, active compounds read low): 1.02 | normalized growth (locus YCL061C, strain MRC1, active compounds read low): 0.963 | normalized growth (locus YCL069W, strain vba3, active compounds read low): 0.975 | normalized growth (locus YCR088W, strain abp1, active compounds read low): 0.976 | normalized growth (locus YDL005C, strain med2, active compounds read low): 0.995 | normalized growth (locus YDL035C, strain GPR1, active compounds read low): 0.995 | normalized growth (locus YDL040C, strain nat1, active compounds read low): 0.977 | normalized growth (locus YDL074C, strain BRE1, active compounds read low): 0.986 | normalized growth (locus YDL101C, strain DUN1, active compounds read low): 1.02 | normalized growth (locus YDL134C, strain PPH21, active compounds read low): 0.993 | normalized growth (locus YDL185W, strain tfp1, active compounds read low): 1.03 | normalized growth (locus YDL192W, strain arf1, active compounds read low): 1.01 | normalized growth (locus YDR001C, strain nth1, active compounds read low): 0.966 | normalized growth (locus YDR069C, strain doa4, active compounds read low): 0.999 | normalized growth (locus YDR101C, strain arx1, active compounds read low): 1.01 | normalized growth (locus YDR137W, strain rgp1, active compounds read low): 0.929 | normalized growth (locus YDR150W, strain NUM1, active compounds read low): 0.998 | normalized growth (locus YDR159W, strain sac3, active compounds read low): 0.902 | normalized growth (locus YDR162C, strain NBP2, active compounds read low): 1.01 | normalized growth (locus YDR195W, strain ref2): 0.98 | normalized growth (locus YDR297W, strain sur2, active compounds read low): 0.976 | normalized growth (locus YDR318W, strain mcm21, active compounds read low): 1.02 | normalized growth (locus YDR334W, strain swr1, active compounds read low): 0.985 | normalized growth (locus YDR335W, strain msn5, active compounds read low): 0.986 | normalized growth (locus YDR388W, active compounds read low): 1.01 | normalized growth (locus YDR392W, strain spt3, active compounds read low): 0.832 | normalized growth (locus YDR502C, strain sam2, active compounds read low): 1.02 | normalized growth (locus YEL003W, strain gim4, active compounds read low): 0.995 | normalized growth (locus YEL037C, strain rad23, active compounds read low): 0.976 | normalized growth (locus YEL061C, strain CIN8 (second series), active compounds read low): 0.957 | normalized growth (locus YEL061C, strain CIN8, active compounds read low): 0.988 | normalized growth (locus YER015W, strain faa2, active compounds read low): 0.985 | normalized growth (locus YER016W, strain bim1, active compounds read low): 0.984 | normalized growth (locus YER110C, active compounds read low): 1 | normalized growth (locus YER111C, strain swi4, active compounds read low): 0.938 | normalized growth (locus YER155C, strain BEM2 (second series), active compounds read low): 0.874 | normalized growth (locus YER155C, strain BEM2, active compounds read low): 0.979 | normalized growth (locus YER167W, strain BCK2, active compounds read low): 1.01 | normalized growth (locus YFR010W, strain ubp6, active compounds read low): 1.02 | normalized growth (locus YGL078C, strain dbp3, active compounds read low): 0.98 | normalized growth (locus YGL086W, strain mad1, active compounds read low): 1.01 | normalized growth (locus YGL167C, strain pmr1, active compounds read low): 0.943 | normalized growth (locus YGL173C, strain kem1, active compounds read low): 0.958 | normalized growth (locus YGL227W, strain vid30, active compounds read low): 0.975 | normalized growth (locus YGL240W, strain doc1, active compounds read low): 0.979 | normalized growth (locus YGL248W, strain PDE1, active compounds read low): 1 | normalized growth (locus YGL253W, strain hxk2, active compounds read low): 0.976 | normalized growth (locus YGR078C, strain PAC10, active compounds read low): 1.01 | normalized growth (locus YGR135W, strain pre9, active compounds read low): 1.01 | normalized growth (locus YGR229C, strain SMI1, active compounds read low): 0.999 | normalized growth (locus YGR252W, strain gcn5, active compounds read low): 1.05 | normalized growth (locus YHR013C, strain ard1, active compounds read low): 1.01 | normalized growth (locus YHR027C, strain rpn1, active compounds read low): 0.984 | normalized growth (locus YHR030C, strain SLT2, active compounds read low): 0.993 and 0.941 | normalized growth (locus YHR079C, strain IRE1 (second series), active compounds read low): 1 | normalized growth (locus YHR079C, strain IRE1, active compounds read low): 0.953 | normalized growth (locus YHR094C, strain hxt1, active compounds read low): 0.989 | normalized growth (locus YHR129C, strain ARP1, active compounds read low): 0.989 | normalized growth (locus YHR142W, strain chs7, active compounds read low): 1.02 | normalized growth (locus YHR200W, strain rpn10, active compounds read low): 1.02 | normalized growth (locus YIL066C, strain RNR3, active compounds read low): 0.992 | normalized growth (locus YIL073C, strain SPO22, active compounds read low): 1.06 | normalized growth (locus YIL125W, strain kgd1, active compounds read low): 0.997 | normalized growth (locus YIR030C, strain dcg1, active compounds read low): 1 | normalized growth (locus YJL092W, strain hpr5, active compounds read low): 0.967 | normalized growth (locus YJL095W, strain BCK1 (second series), active compounds read low): 0.992 | normalized growth (locus YJL095W, strain BCK1, active compounds read low): 1.01 and 0.953 | normalized growth (locus YJL115W, strain asf1, active compounds read low): 0.94 | normalized growth (locus YJL129C, strain trk1, active compounds read low): 0.797 (active) | normalized growth (locus YJL134W, strain LCB3, active compounds read low): 0.991 | normalized growth (locus YJL154C, strain vps35, active compounds read low): 0.99 | normalized growth (locus YJL164C, strain tpk1, active compounds read low): 0.999 | normalized growth (locus YJL166W, strain qcr8, active compounds read low): 0.992 | normalized growth (locus YJL168C, strain set2, active compounds read low): 1 | normalized growth (locus YJL187C, strain SWE1 (second series), active compounds read low): 1 | normalized growth (locus YJL187C, strain SWE1, active compounds read low): 0.971 | normalized growth (locus YJR043C, strain POL32, active compounds read low): 0.996 | normalized growth (locus YJR066W, strain TOR1, active compounds read low): 0.884
